Test results as given in PubChem BioAssay (NCATS).
Results filed as inconclusive are left out. Where a call stands in place of a potency, no number is given. The source made the active and inactive calls. The call rests on the fitted dose curve; in most records, active means well fitted inhibition curve with a large enough effect; inconclusive means small, poorly fitted or top-dose-only effect; inactive means flat fitted curve, though single readings scatter.

Tests used:
Experiment in all cases: qHTS profiling for inhibitors of Plasmodium falciparum proliferation (AID 504749); further: nearly all actives have a fitted effect of over 60% in size
Conditions in all cases: P. falciparum in erythrocytes, SYBR Green DNA, 72 h; series mostly up to 28.7 µM
[1] = tested on: CP191
Outline: (§1)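 Three-day growth assay of blood-stage parasites in erythrocytes (0.3% parasitemia, 2.5% hematocrit) at 37 C, 5% CO2, quantified by SYBR Green DNA staining after overnight detergent lysis.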

[2] = tested on: CP192
Outline: as §1

[3] = tested on: CP194
Outline: as §1

[4] = tested on: CP201
Outline: as §1

[5] = tested on: CP211
Outline: as §1

[6] = tested on: CP215
Outline: as §1

[7] = tested on: CP217
Outline: as §1

[8] = tested on: CP238
Outline: as §1

[9] = tested on: CP247
Outline: as §1

[10] = tested on: CP250
Outline: as §1

[11] = tested on: CP252
Outline: as §1

[12] = tested on: CP260
Outline: as §1

[13] = tested on: CP262
Outline: as §1

[14] = tested on: CP265
Outline: as §1

[15] = tested on: CP266
Outline: as §1

[16] = tested on: CP268
Outline: as §1

[17] = tested on: CP269
Outline: as §1

[18] = tested on: CP237
Outline: as §1

[19] = tested on: CP256
Outline: as §1

[20] = tested on: CP203
Outline: as §1
Potency means the concentration at half of the fitted maximal effect.

SMILES	Potency [1]	Potency [2]	Potency [3]	Potency [4]	Potency [5]	Potency [6]	Potency [7]	Potency [8]	Potency [9]	Potency [10]	Potency [11]	Potency [12]	Potency [13]	Potency [14]	Potency [15]	Potency [16]	Potency [17]	Potency [18]	Potency [19]	Potency [20]
NC12CC3CC(CC(C3)C1)C2	inactive	inactive	inactive	inactive	inactive	inactive	inactive	inactive	inactive	inactive	inactive	inactive	inactive	inactive	inactive	inactive	inactive			
COc1ccc2[nH]cc(CCNC(C)=O)c2c1	inactive	inactive	inactive	inactive	inactive		inactive	inactive	inactive	inactive	inactive	inactive	inactive	inactive	inactive	inactive	inactive	inactive	inactive	
CN(C)C(=N)N=C(N)N	inactive			inactive			inactive	inactive	inactive	inactive	inactive	inactive		inactive	inactive			inactive	inactive	
CC(C)NCC(O)COc1ccc(CCOCC2CC2)cc1 (centres undefined)		inactive	inactive	inactive	inactive	inactive	inactive	inactive	inactive	inactive	inactive		inactive		inactive	inactive		inactive	inactive	inactive
O=C1N(c2ccccc2)c2ccccc2C1(Cc1ccncc1)Cc1ccncc1	inactive	inactive	inactive	inactive	inactive	inactive	inactive	inactive	inactive	inactive	inactive	inactive	inactive	inactive	inactive	inactive	inactive		inactive	
CC(COc1ccccc1)N(CCCl)Cc1ccccc1 (centres undefined)	inactive	inactive		inactive	inactive				inactive	inactive	inactive		inactive		inactive		inactive	11.2 µM (active)	inactive	
CC#C[C@]1(O)CC[C@H]2[C@@H]3CCC4=CC(=O)CCC4=C3[C@@H](c3ccc(N(C)C)cc3)C[C@@]21C	11.2 µM (active)		16.9 µM (active)	15.1 µM (active)	13.5 µM (active)	12 µM (active)	11.2 µM (active)		8.91 µM (active)							16.9 µM (active)	13.5 µM (active)	11.2 µM (active)		
O=c1[nH]cc(F)c(=O)[nH]1						inactive			8.91 µM (active)				inactive		inactive					
Nc1nc2c(ncn2COC(CO)CO)c(=O)[nH]1	inactive	inactive	inactive	inactive	inactive		inactive	inactive	inactive	inactive	inactive	inactive	inactive	inactive		inactive	inactive	inactive	inactive	
Clc1ccc2c(c1)C(N1CCNCC1)=Nc1ccccc1O2		inactive		inactive	inactive					inactive			inactive		inactive	inactive	inactive	7.08 µM (active)		
CN(C)CCCN1c2ccccc2CCc2ccc(Cl)cc21				inactive	inactive			inactive	inactive	inactive	inactive			inactive		inactive				
Cc1ccc(-c2cc(C(F)(F)F)nn2-c2ccc(S(N)(=O)=O)cc2)cc1						13.5 µM (active)		inactive												
O=C(c1ccc(F)cc1)C1CCN(CCn2c(=O)[nH]c3ccccc3c2=O)CC1		inactive	inactive	inactive	inactive		inactive	inactive			inactive	inactive	inactive	inactive	inactive		inactive	inactive	inactive	
Cn1ccc2cc3c(cc21)CCN3C(=O)Nc1cccnc1													inactive							
CNCCCC12CCC(c3ccccc31)c1ccccc12		inactive		inactive		inactive	inactive	inactive	inactive	inactive	inactive		inactive		inactive	inactive			inactive	
O=C(c1ccc(OCCN2CCCCC2)cc1)c1c(-c2ccc(O)cc2)sc2cc(O)ccc12	5.01 µM (active)			9.53 µM (active)		19 µM (active)			7.08 µM (active)			3.16 µM (active)	inactive			10.7 µM (active)		3.55 µM (active)		
CC(C)(Oc1ccc(C2CC2(Cl)Cl)cc1)C(=O)O (centres undefined)	inactive	inactive	inactive	inactive	inactive	inactive	inactive	inactive	inactive	inactive	inactive	inactive		inactive	inactive	inactive	inactive	inactive	inactive	
O=C(Nc1ccc([N+](=O)[O-])cc1Cl)c1cc(Cl)ccc1O	0.891 µM (active)					0.536 µM (active)		inactive				2.82 µM (active)				1.9 µM (active)	1.2 µM (active)	1.12 µM (active)		0.478 µM (active)
